Assay outcomes from PubChem.
Many of the other results were omitted from the sample, so hits are more common in it than they were.
GIRK2 activator: Activators of human GIRK2-containing channels | P48051 | HEK293 GIRK2/NPY4 cells, thallium flux fluorescence | activation (% efficacy), % for hits at 37.5 µM | 34,000 tested, under 10 active;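 active means primary screen hit, no activity in plain HEK293 cells, and in GIRK2-only cells above 5% efficacy rising with concentration; inactive means the rest, including fluorescent compounds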;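 further: efficacy is normalized control-subtracted fluorescence 15 s after thallium addition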
Target sequence (P48051 whole entry, looked up): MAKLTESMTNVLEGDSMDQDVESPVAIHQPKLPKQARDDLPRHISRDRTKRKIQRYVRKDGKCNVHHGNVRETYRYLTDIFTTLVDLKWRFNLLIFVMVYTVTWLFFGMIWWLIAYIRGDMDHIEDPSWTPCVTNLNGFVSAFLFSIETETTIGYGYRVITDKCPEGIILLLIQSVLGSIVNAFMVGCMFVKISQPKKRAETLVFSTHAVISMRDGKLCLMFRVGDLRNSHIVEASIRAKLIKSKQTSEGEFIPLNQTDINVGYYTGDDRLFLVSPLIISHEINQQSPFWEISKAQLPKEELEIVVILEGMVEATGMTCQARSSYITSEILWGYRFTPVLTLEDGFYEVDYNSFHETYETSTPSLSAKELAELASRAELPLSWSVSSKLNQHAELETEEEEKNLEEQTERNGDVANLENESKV
GluA2 TARP mod: GluA2-stargazin AMPA receptor complex modulation; O88602+P19491; calls only at 30 µM; HEK293 GluA2+stargazin, membrane potential dye (FDSS), glutamate EC50; hits were called plate by plate, in both directions; 3.5% of 40,000 active;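 active means any of four per-well response measures lying three or more SD from its plate-wide compound average, in either direction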
* marks the source's active call; other numbers are inactive results; i = inactive; / = no result given; + = active, no number.

SMILES	GIRK2 activator	GluA2 TARP mod
O=C(NCCCn1cccc1)c1cc(-c2ccccc2)n[nH]1	i	i
CCOc1ccc(C2NC(=O)NC(CS(=O)(=O)c3ccc(Cl)cc3)=C2C(=O)OC)cc1 (centres undefined)	/	i
O=C(NCCc1ccsc1)c1ccc(F)c(F)c1	i	i
CC(NC(=O)C(=O)c1c[nH]c2ccccc12)c1ccccc1 (centres undefined)	/	+
CCCCN1CC(c2nc3ccccc3n2Cc2c(F)cccc2Cl)CC1=O (centres undefined)	/	+
CCOC(=O)c1sc2cccc(F)c2c1S(=O)(=O)Nc1ccc(OC)c(Cl)c1	/	i
COc1ccc(Nc2nc(N3CCCC3)c3ccccc3n2)cc1	/	+
COC(=O)N1CCC(CNC(=O)c2ccc(OC(C)C)cc2)CC1	i	/
CCc1ccc(NC(=O)Cn2c(=O)c(CNc3ccc(C)cc3)cc3cc(OC)c(OC)cc32)cc1	i	i
COc1ccc(Cl)cc1NC(=O)NCC(O)Cc1ccccc1 (centres undefined)	i	+
Cc1ccc(C(CNC(=O)C(=O)NC2CC2)N(C)C)cc1 (centres undefined)	i	+
O=C1S/C(=C\c2ccc([N+](=O)[O-])cc2)C(=O)N1c1ccc(F)cc1	i	i
C#CCn1c(C2CC(=O)N(C(C)(C)C)C2)nc2ccccc21 (centres undefined)	/	i
O=C1/C(=C/c2ccccc2F)Oc2cc(O)ccc21	/	i
CCOc1cn(-c2ccc(F)cc2)nc1C(=O)N1CC(C)CC(C)C1 (centres undefined)	i	+
COc1ccc2sc(N(Cc3ccncc3)C(=O)c3ccccc3S(C)(=O)=O)nc2c1	i	i
N#Cc1cnc(-c2ccc(F)cc2)n(CC(=O)Nc2ccc(C(F)(F)F)cc2)c1=O	i	i
COc1ccc(NS(=O)(=O)C(C)C)cc1N1CCCCC1=O	i	i
CC(C)NC(=O)CSc1nnc(N2CCN(c3ccc(F)cc3)CC2)s1	i	+
CN1C(=O)Cc2cc(NC(=O)Nc3ccc(Cl)c(Cl)c3)ccc21	i	i
COC(=O)N1CCC(CNC(=O)/C=C/c2ccccc2)CC1	i	i
COc1ccc(C)c2sc(N(Cc3ccncc3)C(=O)/C=C/c3ccc([N+](=O)[O-])cc3)nc12	i	+
COc1ccc(C(=O)/C=C/c2ccccc2Cl)c(OC)c1	/	i
Cc1ccc(OCCCC(=O)O)c(C)c1	/	i
CCOc1ccc(-c2noc(C3CC(=O)N(c4cc(Cl)ccc4OC)C3)n2)cc1 (centres undefined)	i	i
SMILES	GIRK2 activator	GluA2 TARP mod
COc1ccc(NC(=O)CN2CCCN(Cc3cc(C)ccc3C)S2(=O)=O)c(OC)c1	i	i
O=C(CSc1ccc(NC(=O)c2ccco2)nn1)NCc1ccccc1Cl	i	+
Cc1cc(NC(=O)c2ccc(S(=O)(=O)N(C)C3CCCCC3)cc2)n(C)n1	i	/
Cc1cccc(Nc2ccc(N3CCN(C(=O)C4CCC(=O)N4)CC3)nn2)n1 (centres undefined)	i	+
Cc1csc(C(=O)NCC2CCN(C(=O)c3cc4ccccc4o3)CC2)c1	i	+
O=C(Cn1nc(S(=O)(=O)c2ccccc2)ccc1=O)Nc1ccccc1F	i	i
CCCN(CCC)S(=O)(=O)c1ccc(C(=O)Nc2nnc(-c3cc(C)n(C)n3)o2)cc1	i	i
O=C(COc1cc(Cl)c(Cl)cc1Cl)N/N=C\c1cc2c(cc1[N+](=O)[O-])OCO2	i	/
CSc1ccccc1NC(=O)C(=O)NCC1(c2cccs2)CCCC1	i	/
COc1cccc(-c2cc3ccc(O)cc3oc2=O)c1	i	i
COc1ccc(-c2c(NC(=O)c3cccs3)sc3ccccc3c2=O)cc1	i	i
CC1CN(C)CCN1CC1CCN(C(=O)CCC2CCCCC2)CC1 (centres undefined)	i	i
COc1cccc(CNC(=O)C(=O)Nc2ccc3c(c2)N(S(C)(=O)=O)CCC3)c1	i	i
COc1cn(CC(=O)NCc2ccco2)c(CSc2nc(C)cc(C)n2)cc1=O	i	i
CCC1(C)CC(CCN(Cc2ccccc2F)C(C)=O)(c2ccccc2)CCO1 (centres undefined)	/	+
COc1ccc(-c2coc3c4c(ccc3c2=O)OCN(CC(C)C)C4)cc1OC	i	i
CC(C)N(C)S(=O)(=O)c1ccc(C(=O)Nc2nc(-c3ccncc3)cs2)cc1	i	+
CCCNC(=O)CSc1ccnc2c1c(=O)n(C)c(=O)n2C	i	i
COc1ccc(C(CNC(=O)c2ccc3ccccc3c2)N2CCOCC2)cc1 (centres undefined)	/	+
COC(=O)N1CCc2ccc(NC(=O)C3CC=CCC3)cc2C1 (centres undefined)	i	i
COC(=O)NCC1CCN(C(=O)/C=C/c2ccco2)CC1	i	i
COc1cc(C(=O)Nc2ccc3c(c2)CCCN3S(C)(=O)=O)c([N+](=O)[O-])cc1OC	i	i
Cc1ccc(NC(=O)c2ccc(Br)o2)cc1N1CCCCC1=O	/	i
CC(C)N(Cc1ccccc1)C(=O)C(=O)c1c[nH]c2ccccc12	/	i
CCn1c(C2CC(=O)N(C(C)(C)C)C2)nc2ccccc21 (centres undefined)	/	i
SMILES	GIRK2 activator	GluA2 TARP mod
Cc1ccc(Cl)cc1N1CCN(c2ccc(S(=O)(=O)c3ccccc3)nn2)CC1	i	i
CCOC(=O)CCn1c(=O)c2c(nc3n(C4CCCCC4)c(C)cn23)n(C)c1=O	/	i
COc1ccc(NC(=O)NCCCn2nc(-c3ccco3)ccc2=O)cc1	i	i
Cc1cccc(Nc2ccc(N3CCN(S(=O)(=O)N(C)C)CC3)nn2)n1	i	+
CN(C)C(CNC(=O)c1ccc2ccccc2c1)c1cccs1 (centres undefined)	i	i
COc1cccc(NC(=O)Nc2ccc(N3CCCS3(=O)=O)cc2)c1	i	i
Cn1c(=O)c2c(nc3n2CC(c2ccc(F)cc2)=NN3CC(=O)c2ccccc2)n(C)c1=O	/	i
COc1ccc(N=Cc2c(NCCO)nc3c(C)cccn3c2=O)cc1	i	+
Cc1ccc(-c2nn(CCC(=O)N3CCN(Cc4ccccc4)CC3)c(=O)c3ccccc23)cc1	/	i
CN1CCN(c2nc3c(c(=O)n(C)c(=O)n3C)n2CC(O)COc2ccccc2)CC1 (centres undefined)	/	+
Cc1nc(N2CCN(C(=O)Nc3cc(F)cc(F)c3)CC2)cc(-n2ccnc2)n1	i	i
COc1ccc(C2(CNC(=O)c3ccc(Cl)c(Cl)c3)CCOCC2)cc1	/	+
O=C(CCSc1ccc(Cl)cc1)Nc1nnc(-c2ccccn2)o1	i	i
COc1cc(OC)cc(C(=O)Nc2nnc(-c3ccc(OC)c(OC)c3)o2)c1	i	+
Cc1ccc(OCC(=O)Nc2ccc3c(c2)N(CCC(C)C)C(=O)C(C)(C)CO3)cc1	/	+
